# PubChem BioAssay (EPA / NIEHS)
# Records with an inconclusive call do not appear. The source made the active and inactive calls. The calls were made as follows: active = hit-call score of the fitted dose curve at least 0.9, where 1 is the maximum; inconclusive = response in the unintended direction; inactive = score below 0.9.
# Test system: DIO1 (gene 1733)
# Test: CCTE_GLTED_hDIO1: CCTE's human Deiodinase 1 (DIO1) Inhibition Assay, Great Lakes Toxicology and Ecology Division (GLTED) Lab (AID 2283987);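 also: isolated human DIO1 enzyme in a cell-free setup rather than cells; enzyme activity read as free iodide liberated from substrate via Sandell-Kolthoff colorimetry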
# Summary of the method: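 Inhibition read as reduced iodide release: after 3 h of human DIO1 with chemical, free iodide is quantified colorimetrically (Sandell-Kolthoff cerium/arsenic reaction). Triplicate plates, DMSO baseline.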
row,Compound,AC50
1,CCCCC/C=C\C/C=C\CCCCCCCC(=O)O,19.2 µM (active)
2,O=C(O)c1cc(O)c2ccccc2c1O,50.1 µM (active)
3,CCCCCCCCCCCCCCCCCCOS(=O)(=O)O,90.1 µM (active)
4,CCCCCCCOC(=O)c1ccc(O)cc1,75 µM (active)
5,CCCCCCCCCCCCc1ccc(O)cc1,31.5 µM (active)
6,O=c1c(O)c(-c2ccc(O)cc2O)oc2cc(O)cc(O)c12,9.81 µM (active)

# Target: Nucleoli Translocation, AR (gene 367) (UniProt P10275)
# Test: UPITT_HCI_U2OS_AR_TIF2_Nucleoli_Antagonist: University of Pittsburgh U2OS Androgen Receptor-Transcriptional Intermediary Factor 2 (AR-TIF2) Antagonism High Content Imaging Assay for Nucleoli Translocation (AID 2283997)
# Summary of the method: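 U2OS cells expressing RFP-tagged human AR and GFP-tagged TIF2 were imaged by high-content fluorescence microscopy for red AR signal in the nucleolar region. Compounds were screened at 20 uM final (0.2% DMSO), with activity fitted relative to DHT as baseline.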
# Nucleoli Translocation, AR (gene 367), sequence (P10275 whole entry, looked up): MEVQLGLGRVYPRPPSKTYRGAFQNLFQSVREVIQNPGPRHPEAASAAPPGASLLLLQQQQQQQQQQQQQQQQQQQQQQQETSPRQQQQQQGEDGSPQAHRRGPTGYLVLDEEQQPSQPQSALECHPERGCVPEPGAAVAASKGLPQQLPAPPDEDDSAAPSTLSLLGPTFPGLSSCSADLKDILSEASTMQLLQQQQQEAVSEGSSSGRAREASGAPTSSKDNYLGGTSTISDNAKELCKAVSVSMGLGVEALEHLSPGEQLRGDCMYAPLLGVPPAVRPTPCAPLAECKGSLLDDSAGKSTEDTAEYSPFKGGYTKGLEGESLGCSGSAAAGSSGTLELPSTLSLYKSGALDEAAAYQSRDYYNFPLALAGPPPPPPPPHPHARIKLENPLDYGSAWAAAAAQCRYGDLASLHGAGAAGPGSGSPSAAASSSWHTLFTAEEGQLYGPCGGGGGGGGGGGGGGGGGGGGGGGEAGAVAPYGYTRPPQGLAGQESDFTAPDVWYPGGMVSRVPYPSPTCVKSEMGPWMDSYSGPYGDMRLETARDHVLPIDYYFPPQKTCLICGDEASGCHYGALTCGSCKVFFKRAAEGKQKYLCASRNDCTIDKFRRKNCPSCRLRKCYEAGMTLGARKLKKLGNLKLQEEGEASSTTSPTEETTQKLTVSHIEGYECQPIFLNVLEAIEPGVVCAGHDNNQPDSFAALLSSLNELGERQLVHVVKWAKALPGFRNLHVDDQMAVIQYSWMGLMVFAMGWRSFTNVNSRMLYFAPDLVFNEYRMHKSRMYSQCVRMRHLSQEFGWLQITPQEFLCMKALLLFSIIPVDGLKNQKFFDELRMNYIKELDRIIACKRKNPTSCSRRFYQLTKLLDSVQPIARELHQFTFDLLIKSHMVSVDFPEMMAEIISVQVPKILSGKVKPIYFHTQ
Compound,outcome,AC50
CCC(C)c1ccccc1 (stereo not given),inactive,–
CN(C)Cc1cc(CN(C)C)c(O)c(CN(C)C)c1,inactive,–
Oc1ccc(/C=C/c2cc(O)cc(O)c2)cc1,–,5.07 µM (active)
CCCCC(CC)COC(=O)/C=C/c1ccc(OC)cc1 (stereo not given),inactive,–
Cc1ccc(C)c(OCCCC(C)(C)C(=O)O)c1,inactive,–
O=C(O)c1ccc2c(c1)C(=O)OC2=O,inactive,–
COc1cc(O)c(C(=O)c2ccccc2)cc1S(=O)(=O)O,inactive,–
C=C1C[C@H]2[C@@H]3C=C(C)C4=CC(=O)CC[C@]4(C)[C@H]3CC[C@]2(C)[C@@]1(OC(C)=O)C(C)=O,–,0.0947 µM (active)
COc1ccc(C(=O)c2ccccc2)c(O)c1,–,50 µM (active)
CC(=O)OCc1ccccc1,inactive,–
CCCCCC[C@@H](O)C/C=C\CCCCCCCC(=O)OCC(O)CO (stereo not given in full),inactive,–
c1ccc2c(c1)[nH]c1ccccc12,–,8.38 µM (active)
N#Cc1ccc(C(c2ccc(C#N)cc2)n2cncn2)cc1,inactive,–
CCc1cccc(C)c1N,inactive,–
Oc1ccc(-c2ccccc2)c(Cl)c1,–,13.8 µM (active)

# Target: Nucleoli Translocation, AR (gene 367) (UniProt P10275)
# Test: UPITT_HCI_U2OS_AR_TIF2_Nucleoli_Agonist: University of Pittsburgh U2OS Androgen Receptor-Transcriptional Intermediary Factor 2 (AR-TIF2) Agonism High Content Imaging Assay for Nucleoli Translocation (AID 2283998)
# Summary of the method: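 Nucleolar translocation of AR-RFP, with TIF2-GFP coexpressed in human osteosarcoma U2OS, imaged by high-content fluorescence. Compounds tested singly at 20 uM final, confirmed in triplicate, then titrated 0.195–50 uM final; gain-of-signal relative to DMSO.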
Compound,outcome,AC50
CCC(C)c1ccccc1 (stereo not given),inactive,–
CN(C)Cc1cc(CN(C)C)c(O)c(CN(C)C)c1,inactive,–
CCCCC(CC)COC(=O)/C=C/c1ccc(OC)cc1 (stereo not given),inactive,–
Cc1ccc(C)c(OCCCC(C)(C)C(=O)O)c1,inactive,–
O=C(O)c1ccc2c(c1)C(=O)OC2=O,inactive,–
C=C1C[C@H]2[C@@H]3C=C(C)C4=CC(=O)CC[C@]4(C)[C@H]3CC[C@]2(C)[C@@]1(OC(C)=O)C(C)=O,–,4 µM (active)
CC(=O)OCc1ccccc1,inactive,–
CCCCCC[C@@H](O)C/C=C\CCCCCCCC(=O)OCC(O)CO (stereo not given in full),inactive,–
c1ccc2c(c1)[nH]c1ccccc12,inactive,–
N#Cc1ccc(C(c2ccc(C#N)cc2)n2cncn2)cc1,inactive,–
CCCCCCCCCCCCCC(=O)OC(C)C,inactive,–
CCc1cccc(C)c1N,inactive,–
CCCCCCCCCC(C)=O,inactive,–
Oc1ccc(-c2ccccc2)c(Cl)c1,–,13.4 µM (active)
